In the supplement of paper PMC3545927:
The other results are listed elsewhere or left out. The hit rate among all sequences tested is not known here.

Biological target: furin, P09958
Test: furin cleavage Z-score vs untreated control; higher = more cleavage, active = 3.5 or more, inactive = 1 or less, 8 variable residues between constant flanks
In short: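 Cleavage by purified furin was measured on 8-mer peptides fused to a cDNA oligonucleotide and held on magnetic beads by their N-terminus. Reactions (0.01 ml, 1:10 enzyme:substrate) ran 7.5, 15 or 30 min in 50 mM HEPES pH 7.5 with CaCl2 and NaCl. Released DNA was adapter-tagged by PCR and sequenced, with read counts giving abundance. Log counts versus furin-free reactions were lowess-adjusted and scaled by median absolute deviation to give the cleavage Z-score.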

furin, P09958, sequence (P09958 whole entry): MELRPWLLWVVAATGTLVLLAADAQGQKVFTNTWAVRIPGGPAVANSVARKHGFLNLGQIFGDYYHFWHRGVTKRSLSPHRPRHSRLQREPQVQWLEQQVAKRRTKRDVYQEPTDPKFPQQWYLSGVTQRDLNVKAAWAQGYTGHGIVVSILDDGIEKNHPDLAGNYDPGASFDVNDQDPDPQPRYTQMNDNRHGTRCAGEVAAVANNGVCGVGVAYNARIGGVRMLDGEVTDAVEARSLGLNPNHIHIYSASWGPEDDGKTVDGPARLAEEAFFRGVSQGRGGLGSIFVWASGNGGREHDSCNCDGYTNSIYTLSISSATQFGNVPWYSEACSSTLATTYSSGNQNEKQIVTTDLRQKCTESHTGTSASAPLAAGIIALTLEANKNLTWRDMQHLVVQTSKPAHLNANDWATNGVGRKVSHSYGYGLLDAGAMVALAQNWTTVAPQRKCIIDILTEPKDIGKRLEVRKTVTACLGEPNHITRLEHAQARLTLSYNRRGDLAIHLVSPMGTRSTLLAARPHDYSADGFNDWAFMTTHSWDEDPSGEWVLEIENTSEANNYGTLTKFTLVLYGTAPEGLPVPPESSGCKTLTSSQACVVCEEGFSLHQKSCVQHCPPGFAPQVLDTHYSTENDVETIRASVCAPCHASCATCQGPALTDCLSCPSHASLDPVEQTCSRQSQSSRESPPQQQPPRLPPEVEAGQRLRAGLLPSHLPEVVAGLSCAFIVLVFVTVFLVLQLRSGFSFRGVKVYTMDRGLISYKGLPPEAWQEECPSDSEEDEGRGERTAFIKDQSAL

Sequence	furin cleavage Z-score (7.5 min)	furin cleavage Z-score (15 min)	furin cleavage Z-score (30 min)
CASTQCSAHLAGNASASA [HC2522]	1.38	0.361 (inactive)	0.641 (inactive)
CASPDAELIEAGNASASA [HC1271]	-0.191 (inactive)	-1.02 (inactive)	-2.02 (inactive)
CASTPCSAHDAGNASASA [HC2571]	-1.23 (inactive)	-0.24 (inactive)	-0.964 (inactive)
CAFNILGGWVAGNASASA [HC1065]	-0.849 (inactive)	-1.69 (inactive)	0.522 (inactive)
CATQTVDFSLAGNASASA [HC890]	0.518 (inactive)	0.088 (inactive)	-1.06 (inactive)
CAIVCCSMSYAGNASASA [HC1984]	0.599 (inactive)	0.44 (inactive)	1.09
CAVVCCSMVYAGNASASA [HC2070]	1.39	-0.784 (inactive)	-0.578 (inactive)
CAVEAQLHVWAGNASASA [HC587]	0.261 (inactive)	1.76	0.118 (inactive)
CACPGRPWKSAGNASASA [FS-645]	0.174 (inactive)	0.632 (inactive)	-1.05 (inactive)
CAPAEILRKSAGNASASA [HC1296]	-1.4 (inactive)	-0.0107 (inactive)	-2.04 (inactive)
CAGKPRVRKSAGNASASA [FS-160]	11.6 (active)	11.6 (active)	7.27 (active)
CAQSLRQRKSAGNASASA [FS-915]	0.195 (inactive)	0.0646 (inactive)	0.773 (inactive)
CAGMIRVRKSAGNASASA [FS-244]	9.53 (active)	9.46 (active)	8.14 (active)
CAGPARSHRSAGNASASA [FS-1525]	2.6	5.21 (active)	5.09 (active)
CAEVPCHRKSAGNASASA [HC2394]	0.666 (inactive)	1.67	0.974 (inactive)
CAMYECSQHLAGNASASA [HC1689]	1.1	2.02	0.756 (inactive)
CAEVVYSTWVAGNASASA [HC137]	-0.752 (inactive)	0.088 (inactive)	1.03
CASTPCSRHLAGNASASA [HC2533]	1.13	0.843 (inactive)	-0.486 (inactive)
CATTPMSGSWAGNASASA [HC48]	-1.24 (inactive)	-0.966 (inactive)	-0.511 (inactive)
CAPTLWARMIAGNASASA [HC1579]	0.463 (inactive)	2.4	0.0409 (inactive)
CAPSNRSARAAGNASASA [FS-1245]	8.79 (active)	11.3 (active)	9 (active)
CAAACGDIINAGNASASA [HC656]	-0.691 (inactive)	-0.739 (inactive)	-0.629 (inactive)
CAREIRQAFKAGNASASA [FS-2912]	0.791 (inactive)	0.404 (inactive)	0.281 (inactive)
CAPEIRQARAAGNASASA [FS-1043]	3.65 (active)	4.35 (active)	4.12 (active)
CAYGAGVAGAAGNASASA [HC1088]	-0.899 (inactive)	-0.739 (inactive)	-0.913 (inactive)
CAAMFRVRRNAGNASASA [FS-5]	13 (active)	11.7 (active)	9.8 (active)
CAIRARVARAAGNASASA [FS-1348]	9.33 (active)	9.7 (active)	7.2 (active)
